Among the test systems are SR leukemia; RPMI-8226 leukemia; OVCAR-8 ovarian; OVCAR-5 ovarian; OVCAR-4 ovarian; SK-OV-3 ovarian; IGROV1 ovarian; OVCAR-3 ovarian; HS 578T breast; NCI/ADR-RES ovarian; T-47D breast; BT-549 breast; MDA-MB-435 melanoma; SW-620 colon; MCF7 breast; HCT-116 colon; HCC-2998 colon; KM12 colon.
What all share (assay): NCI-60 one-dose screen, 48 h (100 = growth as untreated, 0 = no growth, -100 = all killed)
Holding throughout (conditions): 10 µM unless noted

About 83,000 compounds went through this panel and 20% of them were active in at least one assay; those are over-represented in the sample as a whole.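 Step 1: grow cells in 96-well plates. Step 2: add test compound at a single concentration. Step 3: incubate 48 h. Step 4: record percent growth.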 A number with no mark means an inactive call. Activity calls are given as the source filed them. The calls were made as follows: active = growth percent below 10; inactive = the rest.

Take `O=C(NNC(=O)c1ccc(-n2cc(-c3ccccc3)nn2)cc1)Nc1ccccc1`: the growth in the experiment with SR leukemia is 110%; in the experiment with RPMI-8226 leukemia it was 102%; in the experiment on OVCAR-8 ovarian, 95.9%; with OVCAR-5 ovarian, 120%; with OVCAR-4 ovarian, 104%; in the experiment on SK-OV-3 ovarian it was 85.2%. Also, the growth with IGROV1 ovarian is 103%; with OVCAR-3 ovarian, 114%; with HS 578T breast it was 92.2%; in the experiment with NCI/ADR-RES ovarian, 107%; in the experiment on T-47D breast, 102%; in the experiment with BT-549 breast, 97.9%. Moreover, the growth in the experiment on MDA-MB-435 melanoma was 105%; in the experiment with SW-620 colon it was 101%; with MCF7 breast it was 99.4%; with HCT-116 colon it was 94.3%; in the experiment on HCC-2998 colon, 116%; in the experiment on KM12 colon, 107%.

On to `Cc1nnc(NC(=O)c2nc(S(=O)(=O)Cc3ccc(F)cc3)ncc2Cl)s1`, for which the growth in the experiment with SR leukemia is 1.43% (active); in the experiment with RPMI-8226 leukemia it was 37%; in the experiment on OVCAR-8 ovarian, 56.4%; with OVCAR-5 ovarian, 85.6%; in the experiment on OVCAR-4 ovarian, 101%; in the experiment on SK-OV-3 ovarian, 101%. For the same compound, the growth was 91.1% with IGROV1 ovarian; 21.8% in the experiment with OVCAR-3 ovarian; 93.1% in the experiment with HS 578T breast; 93% in the experiment on NCI/ADR-RES ovarian; 38.5% with T-47D breast; 26.7% in the experiment on BT-549 breast. In addition, the growth in the experiment with MDA-MB-435 melanoma is 75.9%; with SW-620 colon it was -59.8% (active); in the experiment with MCF7 breast, 44.7%; in the experiment on HCT-116 colon, -0.743% (active); in the experiment with HCC-2998 colon, 99.1%; in the experiment on KM12 colon, 90.8%.

As to `CCCCCCNC(=O)Oc1ccc(/C(=C(/C)Cc2ccc(OC)cc2)c2ccc(OCCCN(C)C)cc2)cc1`, the growth in the experiment with SR leukemia was -53.3% (active); in the experiment with RPMI-8226 leukemia it was -20.4% (active); with OVCAR-8 ovarian it was 13.3%; in the experiment on OVCAR-5 ovarian, 85.3%; in the experiment on OVCAR-4 ovarian, 60.7%; in the experiment with SK-OV-3 ovarian, 88.4%. In addition, the growth in the experiment with IGROV1 ovarian was 41.6%; in the experiment with OVCAR-3 ovarian, 55.9%; in the experiment with HS 578T breast it was 52.9%; with NCI/ADR-RES ovarian, 67.5%; with T-47D breast it was 18.9%; with BT-549 breast, 79%. For the same compound, the growth with MDA-MB-435 melanoma is 19.5%; in the experiment with SW-620 colon it was -21.8% (active); in the experiment with MCF7 breast, 8.65% (active); in the experiment on HCT-116 colon, -52.2% (active); in the experiment with HCC-2998 colon it was 35.2%; with KM12 colon it was 35.6%.

Turning to `CN(C)c1ccc(/C=C/C(=O)c2ccc(-n3cc(CN4CCN(c5cc6c(cc5F)c(=O)c(C(=O)O)cn6C5CC5)CC4)nn3)cc2)cc1`, the growth is 7.11% (active) in the experiment on SR leukemia; -24.6% (active) in the experiment with RPMI-8226 leukemia; 23.3% in the experiment on OVCAR-8 ovarian; 84.2% in the experiment on OVCAR-5 ovarian; 93.1% with OVCAR-4 ovarian; 71.6% in the experiment on SK-OV-3 ovarian. Also, the growth with IGROV1 ovarian was 39.6%; in the experiment on OVCAR-3 ovarian it was 46.6%; with HS 578T breast, 57.4%; with NCI/ADR-RES ovarian it was 92.1%; in the experiment with T-47D breast it was 76.8%; in the experiment with BT-549 breast, 32%. Besides, the growth in the experiment with MDA-MB-435 melanoma was 64.7%; with SW-620 colon it was 43.2%; in the experiment on MCF7 breast, 24.2%; with HCT-116 colon, -10.3% (active); in the experiment on HCC-2998 colon, 79.3%; in the experiment with KM12 colon, 32.9%.

For `Cc1ccc(-c2nc3nc(-c4ccc(F)cc4)nc(N4CCNCC4)c3o2)cc1`, the growth was -29.5% (active) in the experiment with SR leukemia; -47.2% (active) with RPMI-8226 leukemia; -50.1% (active) in the experiment on OVCAR-8 ovarian; -14.6% (active) in the experiment on OVCAR-5 ovarian; -77.1% (active) with OVCAR-4 ovarian; 107% in the experiment on SK-OV-3 ovarian. Besides, the growth is 42% with IGROV1 ovarian; -94.7% (active) in the experiment with OVCAR-3 ovarian; -5.74% (active) in the experiment with HS 578T breast; -19.1% (active) with NCI/ADR-RES ovarian; -27.4% (active) in the experiment on T-47D breast; 99.5% with BT-549 breast. Moreover, the growth in the experiment with MDA-MB-435 melanoma was 66%; in the experiment on SW-620 colon, -79.3% (active); in the experiment with MCF7 breast, -74.2% (active); in the experiment on HCT-116 colon, -92.1% (active); in the experiment with HCC-2998 colon, 19.4%; in the experiment on KM12 colon, -83.7% (active).

As to `Cc1ccc(NC(=S)NNC(=S)NNc2ccccc2)cc1C`, the growth with SR leukemia is 56.8%; with RPMI-8226 leukemia, 78.9%; with OVCAR-8 ovarian, 98.2%; in the experiment with OVCAR-5 ovarian, 105%; in the experiment on OVCAR-4 ovarian, 114%; in the experiment with SK-OV-3 ovarian it was 104%. Also, the growth in the experiment with IGROV1 ovarian is 98.5%; with OVCAR-3 ovarian, 73.9%; in the experiment on HS 578T breast it was 94.4%; in the experiment with NCI/ADR-RES ovarian it was 110%; in the experiment with T-47D breast it was 98.1%; with BT-549 breast, 120%. Also, the growth is 110% in the experiment on MDA-MB-435 melanoma; 106% with SW-620 colon; 98.9% in the experiment on MCF7 breast; 116% with HCT-116 colon; 123% in the experiment on HCC-2998 colon; 90.8% in the experiment with KM12 colon.

As to `O=C1Nc2ccccc2[C@]12CC(c1ccccc1)=NN2`, the growth was 21.6% in the experiment with SR leukemia; 39% in the experiment on RPMI-8226 leukemia; 65.8% with OVCAR-8 ovarian; 61.7% in the experiment on OVCAR-5 ovarian; 84.5% with OVCAR-4 ovarian; 57.1% with SK-OV-3 ovarian. The growth with IGROV1 ovarian is 33.1%; with OVCAR-3 ovarian it was 27.7%; in the experiment with HS 578T breast, 58.4%; in the experiment on NCI/ADR-RES ovarian it was 44.9%; with T-47D breast, 66.6%; in the experiment with BT-549 breast, 59.3%. Moreover, the growth in the experiment on MDA-MB-435 melanoma is -1.7% (active); in the experiment with SW-620 colon it was 23.4%; with MCF7 breast, 29.5%; with HCT-116 colon, 26.2%; in the experiment with HCC-2998 colon, 65%; in the experiment on KM12 colon it was 31.9%.

Consider `Cc1c(-n2nnc(-c3nc4ccccc4s3)c2N)c(=O)n(-c2ccccc2)n1C`, for which the growth in the experiment on SR leukemia was 103%; in the experiment with RPMI-8226 leukemia it was 105%; with OVCAR-8 ovarian it was 102%; in the experiment on OVCAR-5 ovarian, 92.8%; with OVCAR-4 ovarian it was 105%; in the experiment on SK-OV-3 ovarian, 97.8%. For the same compound, the growth was 90.5% in the experiment with IGROV1 ovarian; 107% in the experiment on OVCAR-3 ovarian; 100% with HS 578T breast; 92.5% with NCI/ADR-RES ovarian; 94.6% with T-47D breast; 107% in the experiment with BT-549 breast. In addition, the growth in the experiment with MDA-MB-435 melanoma was 114%; in the experiment with SW-620 colon, 106%; in the experiment with MCF7 breast it was 90.6%; with HCT-116 colon, 103%; with HCC-2998 colon it was 95.4%; in the experiment on KM12 colon, 106%.

Regarding `CC(=O)N(N=Nc1ccccc1)c1cccc2ccccc12`, the growth in the experiment on SR leukemia is 74.1%; in the experiment on RPMI-8226 leukemia, 102%; with OVCAR-8 ovarian, 84.1%; with OVCAR-5 ovarian it was 75.8%; in the experiment on OVCAR-4 ovarian, 94.5%; with SK-OV-3 ovarian, 82.7%. Also, the growth in the experiment with IGROV1 ovarian was 62.9%; in the experiment with OVCAR-3 ovarian it was 125%; in the experiment on HS 578T breast, 101%; in the experiment with NCI/ADR-RES ovarian, 78.5%; in the experiment with T-47D breast it was 84.7%; in the experiment on BT-549 breast it was 69.5%. The growth was 97.8% in the experiment with MDA-MB-435 melanoma; 55.8% in the experiment on SW-620 colon; 76.8% in the experiment on MCF7 breast; 56.4% in the experiment on HCT-116 colon; 94.7% with HCC-2998 colon; 108% with KM12 colon.
